Our source for the z-score and composite z-score values is PubChem BioAssay.

The source made the active and inactive calls.

A short description of test [1]: optical density shifts of acrAB sulA E. coli – strain DRC41, OD650, 48 h, E. coli filamentation inducer project, primary screen (AID 1152).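 Note: E. coli MC1000 strain DRC41 lacking acrAB efflux pump and sulA.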 Conditions: higher = more signal, called active from +8 up or from −8 down.
The nature of test [2]: probe aLefty1 binding on compound microarray – biochemical, small-molecule microarray, 635/667 nm fluorescence, primary screen (AID 1153).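 Note: score merges spot fluorescence with signal-to-noise ratio from the scanned slide images.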 Conditions: higher = more signal.
Test [3] can be described thus: plasmodial surface anion channel blockers, osmotic lysis – cell-based, P. falciparum Indochina, OD700, 1 h, primary screen (AID 1154). Conditions: P. falciparum Indochina infected RBC osmotic lysis, higher = more signal, called active from +8 up or from −8 down.
A short description of test [4]: plasmodial surface anion channel blockers, osmotic lysis – cell-based, P. falciparum Indochina, OD700, 2 h, primary screen (AID 1155).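 Note: lysis reports solute entry through the parasite surface anion channel PSAC.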 Conditions: P. falciparum Indochina infected erythrocytes, higher = more signal, called active from +8 up or from −8 down.
The nature of test [5]: changes in parasitized red cell lysis, either direction – P. falciparum Indochina, OD700, 3 h, PSAC antagonist project, primary screen (AID 1156). To be noted: P. falciparum-infected erythrocytes, osmotic lysis, higher = more signal, called active from +8 up or from −8 down.
The nature of test [6]: plasmodial surface anion channel blockers, osmotic lysis – cell-based, P. falciparum Indochina, OD700, 18 h, primary screen (AID 1157). Conditions: P. falciparum Indochina infected erythrocytes, osmotic lysis OD700, 18 h; higher = more signal, called active from +8 up or from −8 down.
The nature of test [7]: S6 kinase pathway phospho-S6 level changes – cell-based, A549, cytoblot, luminescence, serum-stimulated, primary screen (AID 1158).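 Note: serum-stimulated A549 lung adenocarcinoma cells; signal is phosphorylated S6 detected by cytoblot immunostaining with HRP secondary.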 Conditions: 5 h, higher = more signal.
Test [8] deals with NADPH oxidase 2 (Homo sapiens) (UniProt P04839). Description: compounds shifting NOX2 Amplex Red fluorescence – cell-based, HEK293-NOX2, PMA-stimulated, NOX inhibitor project, primary screen (AID 1159). Note: test concentration not given here. To be noted: 45 min, higher = more signal, called active from +8 up or from −8 down.
In test [9] the target is NADPH oxidase 4 (Homo sapiens) (UniProt Q9NPH5). Kind of test: compounds shifting NOX4 Amplex Red fluorescence – cell-based, HEK293-NOX4, tetracycline-induced, NOX inhibitor project, primary screen (AID 1160). Conditions: HEK293-NOX4, Amplex Red H2O2 fluorescence, 45 min; higher = more signal, called active from +8 up or from −8 down.
Test [10] has as its target NADPH oxidase 5 (Homo sapiens) (UniProt Q96PH1). Kind of test: compounds shifting NOX5 Amplex Red fluorescence – cell-based, HEK293-NOX5, NOX inhibitor project, primary screen (AID 1161). To be noted: HEK293-NOX5, ionomycin, 45 min, higher = more signal.
Test [11] is described as follows: compound effects on lung adenocarcinoma cell viability – A549, calcein-AM fluorescence, 48 h, basal, profiling panel (AID 1162). Note: test concentration not given here. To be noted: higher = more signal.
Test [12] in a line: compound effects on differentiated 3T3-L1 adipocyte viability – cell-based, 3T3-L1 adipocytes, calcein-AM fluorescence, 48 h, basal, profiling panel (AID 1163). Note: test concentration not given here. Conditions: 3T3-L1 adipocytes viability, higher = more signal.
A short description of test [13]: compound effects on hepatocellular carcinoma cell viability – HepG2, calcein-AM fluorescence, 48 h, basal, profiling panel (AID 1164). Note: test concentration not given here. To be noted: higher = more signal.
Test [14] can be described thus: compound effects on multiple myeloma cell viability – MM1S, calcein-AM fluorescence, 48 h, basal, profiling panel (AID 1165).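 Note: viability of MM1S multiple myeloma cells under basal unstimulated conditions; test concentration not given here.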 To be noted: higher = more signal.
The nature of test [15]: calcein-AM signal in unstimulated myeloma cells – cell-based, calcein-AM fluorescence, 48 h, PK04 Diversity Set, profiling panel (AID 1166).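 Note: cells grown under basal conditions without added stimulus; test concentration not given here.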 Conditions: RPMI8226 myeloma viability, higher = more signal.
Test [16] in a line: JC-1 mitochondrial signal, unstimulated HepG2 cells – cell-based, JC-1 fluorescence, 24 h, 100 nL compound, profiling panel (AID 1167). Note: test concentration not given here. To be noted: HepG2 mitochondrial potential, higher = more signal.
A short description of test [17]: JC-1 mitochondrial signal, unstimulated adipocytes – cell-based, JC-1 fluorescence, 3T3-L1 adipocytes, 24 h, 100 nL compound, profiling panel (AID 1168). Note: test concentration not given here. To be noted: JC-1 mitochondrial fluorescence, higher = more signal, called active from +8 up or from −8 down.
The nature of test [18]: JC-1 mitochondrial signal, unstimulated myeloma cells – cell-based, JC-1 fluorescence, RPMI8226, 24 h, 100 nL compound, profiling panel (AID 1169). Note: test concentration not given here. Conditions: JC-1 mitochondrial potential fluorescence, higher = more signal.
A short description of test [19]: JC-1 mitochondrial signal, unstimulated MM1S myeloma – cell-based, JC-1 fluorescence, 24 h, 100 nL compound, profiling panel (AID 1170). Note: test concentration not given here. To be noted: MM1S mitochondrial potential, higher = more signal.
Test [20] in a line: resazurin metabolic signal in A549 cells – cell-based, resazurin fluorescence, 24 h, PK04 Diversity Set, profiling panel (AID 1171). Note: test concentration not given here. To be noted: A549 viability, higher = more signal, called active from +8 up or from −8 down. (In general: Alamar Blue is a resazurin reagent that responds to reducing activity.)

NADPH oxidase 5 (Homo sapiens), sequence (Q96PH1 whole entry, looked up): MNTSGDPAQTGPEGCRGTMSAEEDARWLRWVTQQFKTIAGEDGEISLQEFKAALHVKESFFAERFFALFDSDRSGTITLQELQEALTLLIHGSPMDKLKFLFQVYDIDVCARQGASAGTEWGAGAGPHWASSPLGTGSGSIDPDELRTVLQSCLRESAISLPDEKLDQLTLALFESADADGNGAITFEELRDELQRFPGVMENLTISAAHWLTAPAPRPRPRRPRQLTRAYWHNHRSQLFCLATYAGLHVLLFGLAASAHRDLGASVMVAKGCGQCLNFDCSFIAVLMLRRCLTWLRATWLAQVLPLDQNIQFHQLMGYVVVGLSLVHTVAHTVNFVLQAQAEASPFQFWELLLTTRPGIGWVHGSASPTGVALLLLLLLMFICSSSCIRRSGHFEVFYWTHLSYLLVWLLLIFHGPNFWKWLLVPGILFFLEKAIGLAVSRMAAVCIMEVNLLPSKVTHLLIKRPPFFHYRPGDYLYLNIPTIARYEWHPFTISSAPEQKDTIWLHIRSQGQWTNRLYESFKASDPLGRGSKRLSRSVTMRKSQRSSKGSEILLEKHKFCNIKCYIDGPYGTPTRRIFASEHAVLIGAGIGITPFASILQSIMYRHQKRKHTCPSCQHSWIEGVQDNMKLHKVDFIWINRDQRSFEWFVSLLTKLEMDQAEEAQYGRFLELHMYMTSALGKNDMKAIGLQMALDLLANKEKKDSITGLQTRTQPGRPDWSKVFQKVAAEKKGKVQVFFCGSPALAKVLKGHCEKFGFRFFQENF
NADPH oxidase 4 (Homo sapiens), sequence (Q9NPH5 whole entry, looked up): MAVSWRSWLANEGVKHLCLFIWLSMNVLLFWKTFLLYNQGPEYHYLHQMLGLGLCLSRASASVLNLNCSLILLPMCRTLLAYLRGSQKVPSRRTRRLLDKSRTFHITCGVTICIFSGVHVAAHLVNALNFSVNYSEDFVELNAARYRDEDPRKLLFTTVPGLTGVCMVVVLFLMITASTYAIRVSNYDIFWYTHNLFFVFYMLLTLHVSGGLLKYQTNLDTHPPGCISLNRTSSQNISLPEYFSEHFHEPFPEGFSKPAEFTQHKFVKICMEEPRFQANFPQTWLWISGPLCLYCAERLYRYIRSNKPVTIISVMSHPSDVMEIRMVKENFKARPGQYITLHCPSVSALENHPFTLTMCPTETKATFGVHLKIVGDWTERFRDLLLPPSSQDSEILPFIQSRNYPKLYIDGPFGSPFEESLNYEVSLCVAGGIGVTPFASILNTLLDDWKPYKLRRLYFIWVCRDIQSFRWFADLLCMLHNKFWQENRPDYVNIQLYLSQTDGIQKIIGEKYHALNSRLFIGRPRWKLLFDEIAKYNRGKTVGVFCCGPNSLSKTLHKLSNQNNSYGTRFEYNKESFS
NADPH oxidase 2 (Homo sapiens), sequence (P04839 whole entry, looked up): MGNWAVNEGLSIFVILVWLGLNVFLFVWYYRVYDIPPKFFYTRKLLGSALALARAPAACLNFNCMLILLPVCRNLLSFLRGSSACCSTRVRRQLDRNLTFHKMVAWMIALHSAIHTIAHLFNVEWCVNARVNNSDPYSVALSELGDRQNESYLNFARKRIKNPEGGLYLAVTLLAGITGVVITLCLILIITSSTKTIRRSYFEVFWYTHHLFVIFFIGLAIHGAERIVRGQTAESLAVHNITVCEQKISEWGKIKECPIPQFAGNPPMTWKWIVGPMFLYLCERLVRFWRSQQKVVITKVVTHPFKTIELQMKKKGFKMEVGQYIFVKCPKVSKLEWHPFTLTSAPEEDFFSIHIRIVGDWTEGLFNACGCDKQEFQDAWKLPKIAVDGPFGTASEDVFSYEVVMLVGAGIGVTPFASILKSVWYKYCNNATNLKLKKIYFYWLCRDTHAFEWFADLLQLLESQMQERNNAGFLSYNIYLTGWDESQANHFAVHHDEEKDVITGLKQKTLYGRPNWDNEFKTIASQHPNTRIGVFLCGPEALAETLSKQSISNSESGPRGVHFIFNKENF

In the case of `COCCCNC(=O)[C@@H]1c2ccccc2C(=O)N(Cc2ccccc2C(F)(F)F)[C@H]1c1ccc(CO)cc1`, the z-score in test [1] was 0.938 (inactive); in [3] it was 1.14 (inactive); in test [4], 0.165 (inactive); in [5], 0.0034 (inactive); in [6] it was -0.0633 (inactive); in [7] it was 0.0987. Moreover, the z-score in test [8] is -0.214 (inactive); in test [9], 0.732 (inactive); in [10], 0.498; in [11], 2.1; in [12], 1.29; in [13], 1. Moreover, the z-score was 0.7 in [14]; 0.237 in test [15]; 2.55 in [16]; -0.0216 (inactive) in [17]; -0.213 in test [18]; 0.872 in test [19]. Further, the z-score in test [20] is 1.8 (inactive). In [2], this compound gave a composite z-score of -0.198.
On to `[N-]=[N+]=NCc1ccccc1C[C@@]1(C(=O)N2CCCCC2)N=C(c2ccc(OCCCO)cc2)O[C@@H]1c1ccccc1N=[N+]=[N-]`, for which the z-score is 0.842 (inactive) in [1]; 31.2 (active) in test [3]; 30.4 (active) in test [4]; 2.6 (inactive) in test [5]; 3.27 (inactive) in [6]; -0.0417 in [7]. Also, the z-score is 1.2 (inactive) in [8]; -0.0332 (inactive) in test [9]; -1.27 in [10]; -0.0222 in [11]; 1.03 in test [12]; 0.471 in test [13]. For the same compound, the z-score in test [14] was -3.11; in test [15] it was -3.21; in [16], 0.821; in test [17], 0.636 (inactive); in [18], -1.25; in test [19] it was -1.14. Moreover, in test [20], the z-score is 0.0861 (inactive). The compound further came in with a composite z-score in test [2] of -0.126.
On to `[N-]=[N+]=NCc1ccccc1C[C@]1(C(=O)NCC(O)CO)N=C(c2ccc(OCCCO)cc2)O[C@H]1c1ccccc1CN=[N+]=[N-]` (stereo not given in full), for which the z-score in [1] was -0.0074 (inactive); in test [3] it was 19.3 (active); in [4] it was 2.49 (inactive); in test [5], 1.81 (inactive); in [6], -0.481 (inactive); in [7], 1.67. The z-score is -1.97 (inactive) in test [8]; -2.19 (inactive) in test [9]; -1.41 in test [10]; -0.905 in [11]; 1.01 in test [12]; -0.426 in test [13]. Moreover, the z-score was -2.3 in test [14]; -2.6 in test [15]; 0.136 in test [16]; -0.323 (inactive) in test [17]; -1.02 in test [18]; -0.555 in test [19]. Also, the z-score in test [20] was -0.402 (inactive). The same compound showed a composite z-score in test [2] of 0.865.
For `C=C(CCCC)/C(=C/C[C@@H](OC(C)=O)c1ccc(CO)o1)c1cc(C(=O)OC)ccc1OC`, the z-score in [1] was -0.132 (inactive); in test [3] it was 9.64 (active); in test [4] it was 0.938 (inactive); in test [5], 1.3 (inactive); in test [6], 0.553 (inactive); in test [7] it was 0.476. In addition, the z-score in test [8] is 0.615 (inactive); in [9], -0.832 (inactive); in test [10], -1.18; in test [11] it was 0.813; in [12], -0.504; in test [13], 0.882. For the same compound, the z-score in test [14] is -1.81; in [15], -0.564; in test [16], 0.152; in [17], -0.573 (inactive); in test [18], 0.507; in test [19], -1.36. Further, the z-score in test [20] was 0.111 (inactive). The compound also displayed a composite z-score in test [2] of -0.0011.
Consider `COc1ccc(C(O)C2C=CC3C(=O)N(c4ccccc4)C(=O)C3N2Nc2ccccc2)cc1OCc1ccccc1` (stereo not given), for which the z-score in [1] is -1.1 (inactive); in [3], 3.82 (inactive); in [4], 1.49 (inactive); in test [5] it was 0.421 (inactive); in test [6], 1.1 (inactive); in test [7], -1.39. For the same compound, the z-score in test [8] is -1.19 (inactive); in [9], -3.65 (inactive); in [10], -2.48; in test [11], 0.677; in [12], -1.4; in test [13], 1.29. In addition, the z-score is 0.337 in test [14]; -0.29 in test [15]; -1.02 in test [16]; -0.514 (inactive) in [17]; -0.307 in [18]; -0.699 in test [19]. Moreover, the z-score in test [20] was 0.789 (inactive). For the same compound, the composite z-score in test [2] amounted to 0.0924.
With `COc1c(C)cc(-c2cc3c(c(-c4ccccc4)n2)[Si](C(C)C)(C(C)C)OC3)cc1C`, the z-score in [1] was 0.118 (inactive); in [3] it was 1.54 (inactive); in test [4], 0.494 (inactive); in [5] it was 0.392 (inactive); in test [6], 0.506 (inactive); in test [7] it was 0.768. The z-score was 0.956 (inactive) in test [8]; 0.103 (inactive) in test [9]; 0.829 in [10]; 0.33 in test [11]; -0.182 in [12]; -0.43 in [13]. The z-score in [14] was -1.51; in [15], -0.515; in test [16] it was -0.759; in test [17] it was -0.00733 (inactive); in test [18] it was 0.00523; in test [19], 0.486. Further, the z-score in [20] is 0.51 (inactive). In test [2], this compound gave a composite z-score of -0.0287.
Turning to `COC(=O)[C@@]1(Cc2ccccc2)[C@H]2c3cc(C(=O)N4CCCC4)[nH]c3C[C@H]2CN1C(=O)c1ccccc1`, the z-score is -0.875 (inactive) in test [1]; 4.64 (inactive) in test [3]; 0.805 (inactive) in test [4]; 0.102 (inactive) in test [5]; 0.717 (inactive) in test [6]; 0.177 in test [7]. The z-score in [8] was 0.0123 (inactive); in test [9], -0.696 (inactive); in test [10], -0.713; in [11], -1.12; in [12] it was 0.904; in [13], -0.585. For the same compound, the z-score in test [14] is 0.277; in [15], -1.17; in test [16], 0.288; in test [17], -1.17 (inactive); in [18], -0.786; in test [19], -0.28. Moreover, the z-score in test [20] was 0.412 (inactive). For the same compound, in [2], the composite z-score was 0.269.
Consider `Cc1ccc(S[C@]2(C(=O)NCC(C)C)CC(=O)N(Cc3ccccc3Cl)[C@@H]2c2ccc(CO)cc2I)cc1`, for which the z-score in test [1] was -0.455 (inactive); in test [3] it was 3.05 (inactive); in [4], 0.592 (inactive); in [5], 1.24 (inactive); in test [6] it was 0.254 (inactive); in [7], 0.464. The z-score in [8] is 2.55 (inactive); in test [9], -0.402 (inactive); in [10], 1.52; in [11] it was -0.0583; in [12], -0.201; in [13] it was -0.752. Further, the z-score was -1.94 in test [14]; -1.67 in [15]; -0.0983 in test [16]; -0.559 (inactive) in [17]; -0.788 in test [18]; -1.75 in [19]. Besides, in [20], the z-score is 0.622 (inactive). Moreover, the composite z-score in test [2] was 0.258.
`CCCNC(=O)[C@@]1(c2ccc([N+](=O)[O-])cc2)CC(=O)N(C2CCCCC2)[C@@H]1c1ccc(CO)cc1I`: the z-score was -0.123 (inactive) in [1]; 19.3 (active) in test [3]; 3.4 (inactive) in [4]; 3.38 (inactive) in test [5]; 0.722 (inactive) in test [6]; -0.275 in test [7]. Besides, the z-score in test [8] was 1.02 (inactive); in [9], 0.187 (inactive); in test [10], 1.16; in test [11], -0.165; in test [12], -0.599; in test [13], -0.451. In addition, the z-score in [14] is -3.22; in test [15], -1.01; in test [16], 0.22; in test [17], -1.13 (inactive); in test [18], -0.677; in [19], -1.11. For the same compound, the z-score in [20] is 0.72 (inactive). Besides, the composite z-score in [2] stood at 0.317.
